Screening data deposited in PubChem by The Scripps Research Institute Molecular Screening Center.
PAD4 FP inh – inhibitors of human PAD4; Q9UM07; AID 485272; inhibition, % at 6.36 µM; 330,000 compounds, 0.41% hits; recombinant PAD4, RCA probe fluorescence polarization;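 active means percent inhibition above a cutoff equal to the mean of all tested compounds plus 3 SD, cut at about 15% in these data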;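 further: 0% = PAD4 with RCA probe and DMSO and 100% = probe without PAD4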
LYPLA2 counter – LYPLA2 (human) inhibition in PME1 counter-screen. O95372. recombinant LYPLA2, FP-Rh probe fluorescence polarization. inhibition, % at 5.9 µM. 320,000 compounds, 0.38% hits;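 active means inhibition above the screen-wide mean plus 3 SD, limit set per campaign, cut at about 26% in these data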;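 further: 0% = LYPLA2 with DMSO and 100% = wells lacking LYPLA2 enzyme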
Target sequence (O95372 whole entry, looked up): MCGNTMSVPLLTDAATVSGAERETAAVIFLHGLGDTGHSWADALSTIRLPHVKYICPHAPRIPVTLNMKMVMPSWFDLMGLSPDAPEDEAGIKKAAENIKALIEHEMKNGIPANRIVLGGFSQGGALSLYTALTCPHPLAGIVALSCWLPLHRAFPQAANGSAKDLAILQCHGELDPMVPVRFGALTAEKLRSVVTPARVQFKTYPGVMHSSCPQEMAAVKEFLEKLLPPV
GSTO1 inh – blocks human GSTO1 in RBBP9 counter-screen; 300,000 compounds, 1.1% hits; recombinant GSTO1, activity-based probe fluorescence polarization; P78417; inhibition, % at 5.96 µM; AID 1974;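 active means inhibition above the campaign mean inhibition plus 3 SD, cut at about 35% in these data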;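 further: 0% = GSTO1-1 with DMSO and 100% = wells lacking GSTO1-1 enzyme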
LYPLA1 counter – counter-screen for PME1 inhibitors: inhibitors of human LYPLA1; O75608; recombinant LYPLA1, FP-Rh probe fluorescence polarization; inhibition, % at 5.9 µM; 320,000 compounds, 0.16% hits;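 active means inhibition above the mean of all tested compounds plus 3 SD, set per campaign, cut at about 14% in these data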;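 further: inhibitors block serine hydrolase probe labeling of LYPLA1 so polarization falls; 0% = enzyme with DMSO and 100% = wells lacking LYPLA1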
Fam108B inh – blocks mouse Fam108B hydrolase in RBBP9 counter-screen; 300,000 compounds, 0.33% hits; recombinant Fam108B, FP-Rh probe fluorescence polarization; inhibition, % at 9.51 µM;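 active means inhibition above the screen mean inhibition plus 3 SD, computed separately per campaign, cut at about 18% in these data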;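 further: inhibitors lower polarization as less probe binds the enzyme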
PME-1 primary – blocks human protein phosphatase methylesterase 1 | recombinant PME-1, FP-Rh probe fluorescence polarization | inhibition, % at 5.9 µM | 320,000 compounds, 0.53% hits;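 active means inhibition above the campaign mean of all compounds plus 3 SD, cut at about 26% in these data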;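 further: competitive labeling of PME-1 active site by serine hydrolase directed probe; 0% = PME-1 with DMSO and 100% = wells lacking PME-1 enzyme; inhibitors block probe labeling so polarization falls and inhibition rises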
Target sequence (Q9Y570 whole entry, looked up): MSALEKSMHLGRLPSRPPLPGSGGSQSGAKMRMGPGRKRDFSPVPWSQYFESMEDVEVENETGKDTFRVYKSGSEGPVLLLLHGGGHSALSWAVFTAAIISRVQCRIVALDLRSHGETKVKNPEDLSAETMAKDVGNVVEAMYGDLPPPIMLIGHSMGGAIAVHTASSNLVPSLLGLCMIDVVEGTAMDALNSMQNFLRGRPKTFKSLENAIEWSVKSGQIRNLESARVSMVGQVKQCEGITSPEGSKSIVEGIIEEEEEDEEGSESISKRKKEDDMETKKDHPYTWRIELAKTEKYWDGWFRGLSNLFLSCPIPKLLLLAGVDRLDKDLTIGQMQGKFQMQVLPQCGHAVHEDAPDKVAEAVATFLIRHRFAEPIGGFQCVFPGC
The depositor's hits bear a star; / = not tested or not shown. An excerpt weighted towards active compounds, which were near 1.8% of everything screened.

SMILES	PAD4 FP inh	LYPLA2 counter	GSTO1 inh	LYPLA1 counter	Fam108B inh	PME-1 primary
CCC(C)Nc1nc(N)c([N+](=O)[O-])c(Nc2cc(OC)ccc2OC)n1 (configuration not stated)	0.0	-6.7	-6.6	1.0	4.8	28.2*
Cc1ccc(SCc2[nH]nc3c2C(c2ccc(C)o2)C(C#N)=C(N)O3)cc1 (configuration not stated)	13.3	-6.6	36.7*	-2.7	0.3	9.7
CN(C(=O)COC(=O)c1cc(S(=O)(=O)N2CCOCC2)c(Cl)cc1Cl)C1CCS(=O)(=O)C1 (configuration not stated)	5.5	-3.8	54.4*	-1.9	-0.5	-4.4
O=c1[nH]cc(N=Cc2cc(Cl)cc(Cl)c2O)c(=O)[nH]1	-9.4	6.3	42.2*	2.6	-0.6	1.8
Cc1cc(C(=O)CCl)c(C)n1-c1cccc(S(=O)(=O)N2CCOCC2)c1	1.4	0.1	94.0*	-1.7	3.9	-3.3
COc1ccc(/C=N/NC(=O)c2[nH]ncc2Br)c(OC)c1	-0.8	-1.2	7.9	-1.4	2.6	-5.0
COC(=O)N1C(=O)[C@](c2ccccc2)(C2CCCC2)N1C(=O)OC	-2.3	-6.0	1.8	3.4	-2.7	69.6*
CCOC(=O)C1=CN(Cc2cccc(-c3ccc(Cl)nc3)c2)S(=O)(=O)N(C)C1C (configuration not stated)	2.0	/	/	/	/	/
Cc1c(C(=O)N2CCN(C(c3ccccc3)c3ccccc3)CC2)oc2ccccc12	-0.7	-5.2	/	0.1	/	-6.2
CC1=CC2=C(OC1N(C)C)c1cccc3cccc(c13)C2=O (configuration not stated)	17.9*	8.1	9.1	5.8	10.3	24.2
O=C(CS(=O)CC(=O)N(CC(=O)NC1CCCC1)C1CCCC1)Nc1ccc(F)cc1 (configuration not stated)	-4.2	-2.3	0.6	0.6	-0.9	2.4
CC(C)c1ccc(NC(=O)CN2C(=O)COc3ccc(S(=O)(=O)N4CCOCC4)cc32)cc1	-1.4	-4.2	0.9	-0.4	-2.1	3.4
O=C(CCl)NCc1cc(-c2ccc(Cl)cc2)no1	-0.1	7.0	89.0*	1.6	1.2	0.4
O=C(N/N=C/c1c[nH]c2ccccc12)c1ccc([N+](=O)[O-])cc1Cl	1.1	6.5	10.4	2.2	14.7	26.4*
Cc1cccc(COc2ccc(/C=C3/C(=O)N(C)C(=S)N3C)cc2)c1	-4.0	-4.3	8.9	-2.5	-0.4	-2.4
CCCCCCC(=O)N=Nc1c(O)[nH]c2ccc([N+](=O)[O-])cc12	-2.0	7.2	4.1	2.2	-0.1	-3.9
O=C(O)/C(CC(=O)c1ccc(Cl)cc1)=N/Nc1ccc([N+](=O)[O-])cc1[N+](=O)[O-]	-4.8	20.4	10.0	0.0	12.3	26.5*
COC(=O)Cc1nnc(SCC(=O)Nc2ccccc2)c2ccccc12	6.5	0.2	3.5	-2.8	3.8	-0.1
CC1CCN(C(=O)CCc2ccc(Oc3cc([N+](=O)[O-])cc([N+](=O)[O-])c3)cc2)CC1	-0.7	36.8*	-4.2	4.2	4.4	7.2
CC1CCCN(S(=O)(=O)c2cccc(C(=O)NCC3CCCO3)c2)C1 (configuration not stated)	1.3	/	/	/	/	/
CCc1ccc(-c2cc(C(=O)N/N=C/c3c[nH]c4ccccc34)[nH]n2)cc1	3.0	-23.1	-30.4	-19.2	1.7	39.6*
CC(C)(C)c1ccc(O)c(N=Cc2cc(Br)ccc2O)c1	-2.9	4.0	35.2*	2.9	-0.7	7.1
O=C(NCC1CCCO1)c1ccc2c(=O)n(-c3ccccc3)c(=S)[nH]c2c1 (configuration not stated)	0.4	2.1	1.9	0.9	4.9	-3.1
O=C(CCS(=O)(=O)c1ccc(Br)s1)N1CCc2ccccc21	-4.5	-1.2	35.9*	-2.7	-2.2	5.5
O=C(CCl)N(c1ccccc1)C1CCCCC1	1.9	2.8	66.8*	2.8	-2.6	-6.3
SMILES	PAD4 FP inh	LYPLA2 counter	GSTO1 inh	LYPLA1 counter	Fam108B inh	PME-1 primary
O=C(NC1CCCc2ccccc21)C1CCN(S(=O)(=O)c2ccccc2F)CC1 (configuration not stated)	-3.1	2.6	4.9	-3.6	-6.5	57.6*
N#CC1(C#N)COC23CCCCC2C1(C#N)C(=N)O3 (configuration not stated)	7.7	6.9	13.3	2.2	2.6	1.2
Cc1nc(C)c(-c2csc(Nc3cccc(O)c3)n2)s1	1.7	-2.5	-3.8	-4.1	10.5	-3.2
Cc1[nH]c2ccccc2c1N=Nc1ccccc1C(=O)O	-19.1	-7.9	23.2	0.8	11.0	30.2*
Cc1ccc(C)c(NC(=O)C(OC(=O)c2cnc(C)cn2)c2ccccc2)c1 (configuration not stated)	-3.1	0.5	-4.2	2.9	-2.4	-1.9
CCn1c(=O)c(C(=O)CN2CC(C)OC(C)C2)c(N)n(Cc2ccccc2)c1=O (configuration not stated)	-7.1	4.0	0.8	-0.2	-0.1	-2.3
COc1cccc(Nc2nc(N)c([N+](=O)[O-])c(NCc3ccccc3)n2)c1	1.3	-34.6	-20.9	-18.7	-19.1	-22.2
O=C(OCn1ncc(Br)c(Br)c1=O)c1c(F)cccc1F	22.0*	0.3	7.8	-0.3	-0.7	-3.3
Cc1cccn2c(=O)c(C(=O)NC3CC(C)CC(C)(C)C3)c(O)nc12 (configuration not stated)	0.9	-6.1	-4.1	-1.1	-3.3	-7.5
Cn1c2ccccc2c2cc(/C=N/NC(=O)c3ccc(N)cc3)ccc21	-0.2	-2.9	-9.8	-0.8	16.6	40.4*
COc1ccc(NC2CCCN(C(=O)C3=NN(C)C(=O)CC3)C2)cc1OC (configuration not stated)	-2.2	4.8	0.0	0.0	-1.4	3.0
Cc1cccc(-n2c3nc(=O)[nH]c(=O)c-3cc3cc([N+](=O)[O-])ccc32)c1	0.7	-1.2	-14.1	0.0	13.1	30.8*
Oc1ccc(/C=N/Nc2nc(N3CCCC3)nc(N3CCCC3)n2)cc1O	1.5	4.4	56.1*	6.2	-1.2	10.3
O=C(COc1ccc(Cl)cc1)NC1=NN(c2ccccc2)C(=O)C1	-9.5	4.2	39.8*	-3.6	6.1	7.0
Cc1[nH]n(-c2nc(-c3ccc(Cl)cc3)cs2)c(=O)c1N=Nc1ccc(O)cc1	-1.8	-0.2	1.7	-1.9	9.1	14.6
O=C(O)c1ccc(-c2nc(-c3ccc(Cl)cc3Cl)cs2)cc1	-2.0	-6.0	1.2	-3.5	-2.9	1.6
CCC1CCCCN1S(=O)(=O)c1ccc2c(c1)CCN2C(=O)C1CCC1 (configuration not stated)	-4.2	4.2	8.3	4.6	-1.9	2.7
CCc1ccc(S(=O)(=O)Nc2ccc(O)c3c(=O)cc(-c4ccccc4Cl)oc23)cc1	2.6	-28.6	-3.4	-18.6	-11.1	-10.4
CC(=O)Nc1ccc2c(COC(=O)[C@@H](NS(=O)(=O)c3ccc(C)cc3)C(C)C)cc(=O)oc2c1	-0.7	/	/	/	/	/
CCCCN(C)CCCNC(=O)c1cn(CC)c2ccc(S(=O)(=O)N3CCc4ccccc4C3)cc2c1=O	-1.6	1.8	13.9	-3.0	1.8	40.5*
Cc1cc(-c2ccccc2)nc(N/N=C/c2ccc(O)cc2O)n1	1.1	-1.4	17.4	-9.0	7.0	39.9*
COc1ccc(NC(=S)N2CCCC2c2ccc(OC)c(OC)c2)cc1 (configuration not stated)	-1.2	0.6	-0.3	-2.7	0.2	0.9
Oc1cc(-n2cccn2)c(O)cc1-n1cccn1	-13.3	-2.6	70.3*	-1.0	-3.3	-10.4
CCOc1ccc(N=Nc2c(=O)[nH]n3c(=O)c4c([nH]c23)CCCC4)cc1	4.3	1.8	14.1	-0.6	4.5	44.4*
